Among all 2,400 compounds or so, about 2,200 (92%) were called active.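 How the source made its calls: active means mean inhibition over triplicate runs exceeds the cutoff derived for the earlier primary screen (cut at about 25% in these data); inactive means the rest.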 The set was probably picked from earlier hits. The list shows a part of the results.
Biological target: Platelet-activating factor acetylhydrolase IB subunit alpha2 (Homo sapiens) (UniProt P68402)
Experiment: PAFAH1B2 inhibitors, confirmation, biochemical, fluorescence polarization, FP-rhodamine probe, triplicate (AID 493034);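 further: 0% = enzyme with DMSO and 100% = wells lacking PAFAH1B2 protein; inhibitors lower polarization by leaving the probe unbound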
Settings: recombinant PAFAH1B2, FP-rhodamine probe fluorescence polarization; at 3.39 µM; active compounds read high

Sequence of Platelet-activating factor acetylhydrolase IB subunit alpha2 (Homo sapiens) (P68402 whole entry, looked up): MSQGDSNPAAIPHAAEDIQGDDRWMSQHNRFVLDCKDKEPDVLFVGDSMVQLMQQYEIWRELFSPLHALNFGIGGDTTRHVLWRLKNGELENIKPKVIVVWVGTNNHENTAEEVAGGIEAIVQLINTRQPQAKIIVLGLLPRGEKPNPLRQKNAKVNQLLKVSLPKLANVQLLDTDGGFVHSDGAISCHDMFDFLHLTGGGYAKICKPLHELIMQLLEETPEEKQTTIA

Compound	inhibition
O=C(OCCN1CCOCC1)C1(c2ccccc2)CCCC1	32.4% (active)
BrCC(Br)C1CCC(Br)C(Br)C1 (configuration not stated)	56.7% (active)
Cc1ccc2c(c1)=NC(=O)/C(=C/c1c(O)[nH]c(=O)[nH]c1=O)C=2	21.7% (inactive)
CNC(=O)O/N=C(\N)Cc1csc2ccc(Cl)cc12	54.9% (active)
O=C(N/N=C/c1c(O)n(Cc2ccc(F)cc2)c(=S)[nH]c1=O)c1ccncc1	40.2% (active)
Cn1c(O)c(/C=C2\N=c3ccccc3=C2CCNC(=S)NC2CC2)c(=O)n(C)c1=O	84.3% (active)
O=C1CC(=O)N(Cc2ccccc2)C(=S)N1	15.9% (inactive)
O=C(N/N=C/c1c(O)n(Cc2ccc(F)cc2)c(=O)[nH]c1=O)c1ccccc1	23.9% (inactive)
O=c1[nH]c(=S)n(CCC2=CCCCC2)c(O)c1/C=N/Nc1ccccc1	29.8% (active)
O=C1NC(=O)C(=Cc2ccc(-c3ccc(F)cc3O)o2)C(=O)N1	20.5% (inactive)
O=c1[nH]c(=S)n(Cc2ccc(F)cc2)c(O)c1C=NCC1CCCO1 (configuration not stated)	27.5% (active)
CNC(=O)Oc1ccc(C(=O)N2c3ccccc3NC(=O)C2C)cc1 (configuration not stated)	43.6% (active)
O=C(O)c1c[nH]c2ccc(S(=O)(=O)N(CCCl)CCCl)cc12	26% (active)
NP(=O)(OCCCc1ccccc1)Oc1ccc(Cl)cc1 (configuration not stated)	88.8% (active)
O=C1CN=C(c2ccccc2)c2ccccc2N1Cc1ccc(C(F)(F)F)cc1	57.8% (active)
O=c1[nH]c(=S)n(Cc2ccc(F)cc2)c(O)c1/C=N/N1CCCCC1	38.2% (active)
O=P(NS(=O)(=O)c1ccc(Cl)cc1)(Oc1ccccc1)Oc1ccccc1	81.3% (active)
C=C[C@@H]1C[C@@]1(C)[C@@H](NP(=O)(c1ccccc1)c1ccccc1)c1ccccc1	29.2% (active)
O=C(Cc1ccccc1)NC(Cc1ccc(Cl)cc1)C(=O)O (configuration not stated)	28.4% (active)

Compound	inhibition
O=C(O)C1(c2ccc(Cl)cc2)CCC1	37% (active)
Nc1ccc2cc(Br)ccc2c1	70.6% (active)
Cc1ccc(Sc2ccc(C=C3C(=O)N(C)C(=O)N(C)C3=O)o2)cc1	62.6% (active)
O=C(Cc1ccc(N(CCCl)CCCl)cc1)NC(Cc1ccc(Cl)cc1)C(=O)O (configuration not stated)	63% (active)
COC(=O)C1=C(c2ccc(C(C)=O)cc2)C[C@@H]2CC[C@H]1N2C(=O)NCc1ccc(F)cc1	23.9% (inactive)
Nc1ccc(C2(c3ccc(N)cc3)CCCCC2)cc1	45.2% (active)
FC(F)(F)c1cccc(-n2nnnc2C2(N3CCOCC3)CCCCC2)c1	23.3% (inactive)
O=P(O)(Oc1ccccc1)OC(c1ccccc1)C(F)(F)C(F)(F)F (configuration not stated)	85.5% (active)
COC(=O)C1=C(c2ccc(C(C)=O)cc2)C[C@@H]2CC[C@H]1N2C(=O)NCc1ccc(C(F)(F)F)cc1	28% (active)
O=S(=O)(c1ccc(Cl)cc1)c1ccc(Cl)cc1	42.9% (active)
O=c1[nH]c(=S)n(Cc2ccc(F)cc2)c(O)c1/C=N/N1CCCCCC1	27.4% (active)
Cc1ccc(-c2nc3ccc(Cl)cc3n2OC(=O)N(C)C)cc1	59% (active)
CC1CC(OP(O)(=S)c2ccc(N(C)C)cc2NC(=O)c2cccs2)CC(C)(C)C1 (configuration not stated)	17.3% (inactive)
Cc1ccc(OCCOc2cccc(C=C3C(=O)NC(=O)NC3=O)c2)cc1	36.7% (active)
Cc1ccc(S(=O)(=O)NP(=O)(Oc2ccccc2)Oc2ccccc2)cc1	51.9% (active)
NP(=O)(OCCCc1ccccc1)Oc1ccccc1 (configuration not stated)	51.6% (active)
O=C(O)CCn1cc(C=C2C(=O)NC(=O)NC2=O)c(-c2ccc(Br)cc2)n1	36.4% (active)
O=P(NS(=O)(=O)c1ccc(Br)cc1)(Oc1ccccc1)Oc1ccccc1	78.1% (active)
